From PubChem BioAssay
Calls of active or inactive are those of the source.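 The calls were made as follows: active = normalized viability below 100% at a tested concentration; inactive = the rest.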

Experiment: drug combination growth inhibition, ovarian cancer – cell-based, oncology-focused library, rucaparib conditional, profiling panel (AID 1508598)
Details: patient-derived ovarian cancer cells, CellTiter-Glo viability, 144 h; at 0.00488 µM; OCI-C5x cells; without rucaparib; active compounds read low
With `CNC(=O)c1ccc(N2C(=S)N(c3ccc(C#N)c(C(F)(F)F)c3)C(=O)C2(C)C)cc1F` the viability was 91.5% (active).
For `Cn1cncc1[C@@](N)(c1ccc(Cl)cc1)c1ccc2c(c1)c(-c1cccc(Cl)c1)cc(=O)n2C`, the viability was 122% (inactive).
For `O=C(O)c1ccc2c(c1)nc(Nc1cccc(Cl)c1)c1ccncc12`, the viability was 118% (inactive).
For `CC(C)C[C@H](NC(=O)CNC(=O)c1cc(Cl)ccc1Cl)B(O)O`, the viability was 129% (inactive).
In the case of `CC1(C)CCC(c2ccc(Cl)cc2)=C(CN2CCN(c3ccc(C(=O)NS(=O)(=O)c4ccc(N[C@H](CCN5CCOCC5)CSc5ccccc5)c(S(=O)(=O)C(F)(F)F)c4)cc3)CC2)C1`, the viability is reported as 62.4% (active).
For `C#Cc1cccc(Nc2ncnc3cc(OCCOC)c(OCCO)cc23)c1`, the viability was 127% (inactive).
For `CC(C)CC(=O)Nc1n[nH]c2c1CN(C(=O)C1CCN(C)CC1)C2(C)C`, the viability was 128% (inactive).
With `C=CCn1c(=O)c2cnc(Nc3ccc(N4CCN(C)CC4)cc3)nc2n1-c1cccc(C(C)(C)O)n1` the viability was 107% (inactive).
With `O=C(O)[C@H](Cc1c[nH]c2ccccc12)N1C(=O)c2ccccc2C1=O` the viability was 117% (inactive).
For `O=C(NC1CCNCC1)c1[nH]ncc1NC(=O)c1c(Cl)cccc1Cl`, the viability was 117% (inactive).
With `CC(C)C[C@H](NC(=O)CNC(=O)c1cc(Cl)ccc1Cl)B1OC(=O)CC(CC(=O)O)(C(=O)O)O1` (some centres undefined) the viability was 122% (inactive).

Same assay, conditions: patient-derived ovarian cancer cells, CellTiter-Glo viability, 144 h; at 0.00488 µM; OCI-P5x cells; with rucaparib 20 µM; active compounds read low; 100% = cells with rucaparib alone
With `CNC(=O)c1ccc(N2C(=S)N(c3ccc(C#N)c(C(F)(F)F)c3)C(=O)C2(C)C)cc1F` the viability was 90.9% (active).
For `Cn1cncc1[C@@](N)(c1ccc(Cl)cc1)c1ccc2c(c1)c(-c1cccc(Cl)c1)cc(=O)n2C`, the viability was 107% (inactive).
With `O=C(O)c1ccc2c(c1)nc(Nc1cccc(Cl)c1)c1ccncc12` the viability was 94% (active).
For `CC(C)C[C@H](NC(=O)CNC(=O)c1cc(Cl)ccc1Cl)B(O)O`, the viability was 104% (inactive).
For `CC1(C)CCC(c2ccc(Cl)cc2)=C(CN2CCN(c3ccc(C(=O)NS(=O)(=O)c4ccc(N[C@H](CCN5CCOCC5)CSc5ccccc5)c(S(=O)(=O)C(F)(F)F)c4)cc3)CC2)C1`, the viability was 127% (inactive).
With `C#Cc1cccc(Nc2ncnc3cc(OCCOC)c(OCCO)cc23)c1` the viability was 106% (inactive).
For `CC(C)CC(=O)Nc1n[nH]c2c1CN(C(=O)C1CCN(C)CC1)C2(C)C`, the viability was 95.7% (active).
For `C=CCn1c(=O)c2cnc(Nc3ccc(N4CCN(C)CC4)cc3)nc2n1-c1cccc(C(C)(C)O)n1`, the viability was 102% (inactive).
In the case of `O=C(O)[C@H](Cc1c[nH]c2ccccc12)N1C(=O)c2ccccc2C1=O`, the viability is reported as 89.2% (active).
In the case of `O=C(NC1CCNCC1)c1[nH]ncc1NC(=O)c1c(Cl)cccc1Cl`, the viability is reported as 103% (inactive).
With `CC(C)C[C@H](NC(=O)CNC(=O)c1cc(Cl)ccc1Cl)B1OC(=O)CC(CC(=O)O)(C(=O)O)O1` (some centres undefined) the viability was 112% (inactive).

Same assay, conditions: patient-derived ovarian cancer cells, CellTiter-Glo viability, 144 h; at 0.00488 µM; OCI-P5x cells; without rucaparib; active compounds read low
In the case of `CNC(=O)c1ccc(N2C(=S)N(c3ccc(C#N)c(C(F)(F)F)c3)C(=O)C2(C)C)cc1F`, the viability is reported as 85% (active).
With `Cn1cncc1[C@@](N)(c1ccc(Cl)cc1)c1ccc2c(c1)c(-c1cccc(Cl)c1)cc(=O)n2C` the viability was 107% (inactive).
For `O=C(O)c1ccc2c(c1)nc(Nc1cccc(Cl)c1)c1ccncc12`, the viability was 104% (inactive).
With `CC(C)C[C@H](NC(=O)CNC(=O)c1cc(Cl)ccc1Cl)B(O)O` the viability was 116% (inactive).
With `CC1(C)CCC(c2ccc(Cl)cc2)=C(CN2CCN(c3ccc(C(=O)NS(=O)(=O)c4ccc(N[C@H](CCN5CCOCC5)CSc5ccccc5)c(S(=O)(=O)C(F)(F)F)c4)cc3)CC2)C1` the viability was 105% (inactive).
With `C#Cc1cccc(Nc2ncnc3cc(OCCOC)c(OCCO)cc23)c1` the viability was 109% (inactive).
For `CC(C)CC(=O)Nc1n[nH]c2c1CN(C(=O)C1CCN(C)CC1)C2(C)C`, the viability was 112% (inactive).
In the case of `C=CCn1c(=O)c2cnc(Nc3ccc(N4CCN(C)CC4)cc3)nc2n1-c1cccc(C(C)(C)O)n1`, the viability is reported as 98.9% (active).
For `O=C(O)[C@H](Cc1c[nH]c2ccccc12)N1C(=O)c2ccccc2C1=O`, the viability was 93.1% (active).
With `O=C(NC1CCNCC1)c1[nH]ncc1NC(=O)c1c(Cl)cccc1Cl` the viability was 105% (inactive).
For `CC(C)C[C@H](NC(=O)CNC(=O)c1cc(Cl)ccc1Cl)B1OC(=O)CC(CC(=O)O)(C(=O)O)O1` (some centres undefined), the viability was 110% (inactive).

Same assay, conditions: patient-derived ovarian cancer cells, CellTiter-Glo viability, 144 h; at 0.0195 µM; OCI-C5x cells; with rucaparib 10 µM; active compounds read low; 100% = cells with rucaparib alone
With `CNC(=O)c1ccc(N2C(=S)N(c3ccc(C#N)c(C(F)(F)F)c3)C(=O)C2(C)C)cc1F` the viability was 113% (inactive).
With `Cn1cncc1[C@@](N)(c1ccc(Cl)cc1)c1ccc2c(c1)c(-c1cccc(Cl)c1)cc(=O)n2C` the viability was 114% (inactive).
With `O=C(O)c1ccc2c(c1)nc(Nc1cccc(Cl)c1)c1ccncc12` the viability was 98% (active).
For `CC(C)C[C@H](NC(=O)CNC(=O)c1cc(Cl)ccc1Cl)B(O)O`, the viability was 122% (inactive).
For `CC1(C)CCC(c2ccc(Cl)cc2)=C(CN2CCN(c3ccc(C(=O)NS(=O)(=O)c4ccc(N[C@H](CCN5CCOCC5)CSc5ccccc5)c(S(=O)(=O)C(F)(F)F)c4)cc3)CC2)C1`, the viability was 19.9% (active).
For `C#Cc1cccc(Nc2ncnc3cc(OCCOC)c(OCCO)cc23)c1`, the viability was 108% (inactive).
For `CC(C)CC(=O)Nc1n[nH]c2c1CN(C(=O)C1CCN(C)CC1)C2(C)C`, the viability was 120% (inactive).
In the case of `C=CCn1c(=O)c2cnc(Nc3ccc(N4CCN(C)CC4)cc3)nc2n1-c1cccc(C(C)(C)O)n1`, the viability is reported as 120% (inactive).
For `O=C(O)[C@H](Cc1c[nH]c2ccccc12)N1C(=O)c2ccccc2C1=O`, the viability was 116% (inactive).
With `O=C(NC1CCNCC1)c1[nH]ncc1NC(=O)c1c(Cl)cccc1Cl` the viability was 110% (inactive).
In the case of `CC(C)C[C@H](NC(=O)CNC(=O)c1cc(Cl)ccc1Cl)B1OC(=O)CC(CC(=O)O)(C(=O)O)O1` (some centres undefined), the viability is reported as 107% (inactive).
